According to PubChem BioAssay AID720597 (Broad Institute, 2013):
Potency and affinity values are given separately. The source made the active and inactive calls.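 Rule for the calls: active = fitted half-maximal dose no more than twice the top valid tested dose, for compounds that lower signal; inconclusive = fit invalid, or curve flat with activity between -70 and -30; inactive = potency past limit, curve flat within ±30, or signal increasing.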

Biological target: NAD-dependent protein deacylase sirtuin-5, mitochondrial (Homo sapiens) (UniProt Q9NXA8)
Experiment: blockers of sirtuin-5 peptide desuccinylation – biochemical, fluorescence imaging, cherry-pick, set 6, dose response (AID 720597);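 note: lower AMC signal can also come from blocking the trypsin step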
Conditions: Purified SirT5, succinyl-peptide-AMC/trypsin fluorescence; series mostly up to 15 µM

Chain of NAD-dependent protein deacylase sirtuin-5, mitochondrial (Homo sapiens) (Q9NXA8 whole entry, looked up): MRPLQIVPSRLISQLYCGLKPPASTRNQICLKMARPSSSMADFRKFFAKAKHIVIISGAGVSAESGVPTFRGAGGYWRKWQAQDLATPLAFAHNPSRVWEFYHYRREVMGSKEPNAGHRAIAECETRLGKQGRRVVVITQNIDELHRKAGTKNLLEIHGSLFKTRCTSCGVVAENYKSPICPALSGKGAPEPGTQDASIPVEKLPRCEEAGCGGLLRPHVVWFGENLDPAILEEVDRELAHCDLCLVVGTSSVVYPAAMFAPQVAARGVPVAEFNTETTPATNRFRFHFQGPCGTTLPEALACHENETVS

outcome, inactive:
COc1ccc(C#Cc2ccc([C@H]3[C@@H](CO)N4C(=O)CN(C(=O)c5cccnc5)C[C@@H]34)cc2)cc1
O=C(C[C@H]1CC[C@H]2[C@@H](COC[C@@H](O)CN2S(=O)(=O)c2ccccc2)O1)Nc1ccc(-c2ccccc2)cc1
COc1ccc(S(=O)(=O)Nc2ccc3c(c2)CC(=O)N([C@@H](C)CO)C[C@H](C)[C@H](CN(C)Cc2ccc(Oc4ccccc4)cc2)O3)cc1
COc1ccc(S(=O)(=O)Nc2ccc3c(c2)C(=O)N([C@H](C)CO)C[C@@H](C)[C@@H](CN(C)S(=O)(=O)c2ccccc2)OCCCC[C@@H](C)O3)cc1
C[C@@H]1CN([C@@H](C)CO)C(=O)Cc2cc(NC(=O)Nc3ccc4c(c3)OCO4)ccc2O[C@@H]1CN(C)CC1CCCCC1
CCCc1c(C)nc2ccc(Br)cc2c1SCCC(=O)O
C[C@@H]1CN([C@H](C)CO)C(=O)c2c(c3ccccc3n2C)-c2ccccc2CO[C@H]1CN(C)S(=O)(=O)c1ccc([N+](=O)[O-])cc1
C[C@H](CO)N1C[C@H](C)[C@@H](CN(C)C(=O)Nc2cc(F)ccc2F)Oc2cc(/C=C/c3ccccc3)ccc2S1(=O)=O
COc1ccc(NC(=O)Nc2ccc3c(c2)C(=O)N([C@@H](C)CO)C[C@@H](C)[C@H](CN(C)C(=O)Nc2cccc4ccccc24)OCCCC[C@H](C)O3)cc1
O=C1CN(Cc2ccccc2)C[C@@H]2[C@H](c3ccc(-c4ccccc4)cc3)[C@H](CO)N12
